Results as given in ChEMBL document CHEMBL1961873, “Compounds: GSK PKIS; Assays: Nanosyn kinase panel” (2012).

Legend:
[1] = system: Epidermal growth factor receptor (Homo sapiens), P00533 [T790M]; conditions: at 1 µM
[2] = system: Epidermal growth factor receptor (Homo sapiens), P00533 [L858R,T790M]; conditions: at 0.1 µM
[3] = system: Epidermal growth factor receptor (Homo sapiens), P00533 [L858R,T790M]; conditions: at 1 µM
[4] = target: Ephrin type-A receptor 2 (Homo sapiens) (UniProt P29317); conditions: at 0.1 µM
[5] = target: Ephrin type-A receptor 2 (Homo sapiens) (UniProt P29317); conditions: at 1 µM
[6] = target: T1, Ephrin type-A receptor 3 (Homo sapiens) (UniProt P29320); conditions: at 0.1 µM
T1 sequence (whole entry): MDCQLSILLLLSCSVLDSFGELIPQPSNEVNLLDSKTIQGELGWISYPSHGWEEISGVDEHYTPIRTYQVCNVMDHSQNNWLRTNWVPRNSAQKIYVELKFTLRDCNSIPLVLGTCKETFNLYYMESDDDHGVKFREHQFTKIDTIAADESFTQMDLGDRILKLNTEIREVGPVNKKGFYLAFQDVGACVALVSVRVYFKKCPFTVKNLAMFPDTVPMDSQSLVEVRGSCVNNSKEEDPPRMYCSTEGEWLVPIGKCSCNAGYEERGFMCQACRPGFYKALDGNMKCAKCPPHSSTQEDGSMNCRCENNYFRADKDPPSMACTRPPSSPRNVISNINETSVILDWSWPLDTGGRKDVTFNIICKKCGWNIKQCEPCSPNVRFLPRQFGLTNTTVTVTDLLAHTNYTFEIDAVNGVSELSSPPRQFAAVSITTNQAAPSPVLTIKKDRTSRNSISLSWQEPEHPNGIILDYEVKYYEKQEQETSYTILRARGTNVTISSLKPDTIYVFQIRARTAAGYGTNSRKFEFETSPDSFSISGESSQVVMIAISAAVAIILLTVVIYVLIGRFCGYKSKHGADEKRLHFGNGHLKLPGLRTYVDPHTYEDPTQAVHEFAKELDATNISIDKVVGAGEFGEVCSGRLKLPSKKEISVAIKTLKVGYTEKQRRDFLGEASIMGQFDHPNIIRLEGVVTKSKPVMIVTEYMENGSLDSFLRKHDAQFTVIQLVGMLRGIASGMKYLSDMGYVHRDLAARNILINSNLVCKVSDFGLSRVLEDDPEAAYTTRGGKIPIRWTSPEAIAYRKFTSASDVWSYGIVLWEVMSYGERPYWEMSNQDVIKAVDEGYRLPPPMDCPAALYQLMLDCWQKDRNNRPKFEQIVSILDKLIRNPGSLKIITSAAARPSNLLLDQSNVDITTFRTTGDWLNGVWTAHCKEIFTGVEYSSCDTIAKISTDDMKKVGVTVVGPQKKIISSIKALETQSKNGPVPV

[7] = target: T1, Ephrin type-A receptor 3 (Homo sapiens); conditions: at 1 µM
[8] = target: Ephrin type-A receptor 4 (Homo sapiens) (UniProt P54764); conditions: at 0.1 µM
[9] = target: Ephrin type-A receptor 4 (Homo sapiens) (UniProt P54764); conditions: at 1 µM
[10] = target: T2, Ephrin type-B receptor 2 (Homo sapiens) (UniProt P29323); conditions: at 0.1 µM
T2 sequence (whole entry): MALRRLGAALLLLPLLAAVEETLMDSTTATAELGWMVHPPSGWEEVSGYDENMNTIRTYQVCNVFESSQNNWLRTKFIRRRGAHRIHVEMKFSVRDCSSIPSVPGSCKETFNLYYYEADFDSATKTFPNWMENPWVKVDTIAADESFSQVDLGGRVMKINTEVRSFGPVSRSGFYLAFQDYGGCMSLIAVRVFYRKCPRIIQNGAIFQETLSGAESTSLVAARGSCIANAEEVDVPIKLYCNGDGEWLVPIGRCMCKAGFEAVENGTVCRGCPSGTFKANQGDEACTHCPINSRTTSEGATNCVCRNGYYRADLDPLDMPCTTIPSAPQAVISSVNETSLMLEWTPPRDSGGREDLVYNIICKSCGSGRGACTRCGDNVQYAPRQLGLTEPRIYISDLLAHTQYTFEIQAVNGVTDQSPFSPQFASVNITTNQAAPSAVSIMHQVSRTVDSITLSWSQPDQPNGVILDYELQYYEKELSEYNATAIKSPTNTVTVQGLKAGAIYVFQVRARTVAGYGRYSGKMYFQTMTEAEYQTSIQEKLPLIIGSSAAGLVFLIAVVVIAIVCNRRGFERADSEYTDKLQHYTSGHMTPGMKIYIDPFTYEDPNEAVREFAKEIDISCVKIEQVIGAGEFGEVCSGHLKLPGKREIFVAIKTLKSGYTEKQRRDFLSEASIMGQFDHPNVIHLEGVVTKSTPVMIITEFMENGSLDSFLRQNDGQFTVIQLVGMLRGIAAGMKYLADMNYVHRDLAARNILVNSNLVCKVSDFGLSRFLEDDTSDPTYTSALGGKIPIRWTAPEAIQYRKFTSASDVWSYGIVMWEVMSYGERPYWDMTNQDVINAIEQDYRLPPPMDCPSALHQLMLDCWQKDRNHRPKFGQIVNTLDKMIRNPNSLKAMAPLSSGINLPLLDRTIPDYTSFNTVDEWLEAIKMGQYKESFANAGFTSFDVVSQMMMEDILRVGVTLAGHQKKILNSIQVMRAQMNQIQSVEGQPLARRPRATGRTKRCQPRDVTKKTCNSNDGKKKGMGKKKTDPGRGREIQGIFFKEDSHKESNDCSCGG

[11] = target: T2, Ephrin type-B receptor 2 (Homo sapiens); conditions: at 1 µM
[12] = target: T3, Ephrin type-B receptor 3 (Homo sapiens) (UniProt P54753); conditions: at 0.1 µM
T3 sequence (whole entry): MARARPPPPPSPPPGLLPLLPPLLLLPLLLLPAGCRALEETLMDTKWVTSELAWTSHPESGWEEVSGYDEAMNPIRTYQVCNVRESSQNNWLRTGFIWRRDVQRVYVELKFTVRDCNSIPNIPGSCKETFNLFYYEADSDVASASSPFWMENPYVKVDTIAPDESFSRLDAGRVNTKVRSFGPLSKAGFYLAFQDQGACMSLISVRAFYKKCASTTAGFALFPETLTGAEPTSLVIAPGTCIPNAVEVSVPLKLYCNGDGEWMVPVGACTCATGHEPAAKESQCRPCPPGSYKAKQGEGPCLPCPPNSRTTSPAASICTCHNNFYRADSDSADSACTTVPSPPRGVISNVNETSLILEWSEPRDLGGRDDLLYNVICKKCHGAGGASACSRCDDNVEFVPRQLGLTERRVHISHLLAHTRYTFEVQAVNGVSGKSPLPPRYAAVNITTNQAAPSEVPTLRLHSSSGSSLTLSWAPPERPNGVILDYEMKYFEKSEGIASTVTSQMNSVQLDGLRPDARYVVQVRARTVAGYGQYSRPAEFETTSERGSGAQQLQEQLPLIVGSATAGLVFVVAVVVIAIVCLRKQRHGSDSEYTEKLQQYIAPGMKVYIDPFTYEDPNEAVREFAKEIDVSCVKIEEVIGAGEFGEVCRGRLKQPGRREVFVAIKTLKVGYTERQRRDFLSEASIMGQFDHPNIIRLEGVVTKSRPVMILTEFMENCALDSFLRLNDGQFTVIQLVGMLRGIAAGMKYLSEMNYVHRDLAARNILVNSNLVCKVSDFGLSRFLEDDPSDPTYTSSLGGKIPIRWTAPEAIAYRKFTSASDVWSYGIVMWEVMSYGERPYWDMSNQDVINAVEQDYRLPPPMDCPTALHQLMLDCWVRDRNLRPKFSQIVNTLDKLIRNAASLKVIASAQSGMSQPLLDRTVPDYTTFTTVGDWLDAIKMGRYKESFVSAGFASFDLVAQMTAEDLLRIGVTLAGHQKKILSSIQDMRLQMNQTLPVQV

[13] = target: T3, Ephrin type-B receptor 3 (Homo sapiens); conditions: at 1 µM
[14] = target: T4, Ephrin type-B receptor 4 (Homo sapiens) (UniProt P54760); conditions: at 0.1 µM
T4 sequence (whole entry): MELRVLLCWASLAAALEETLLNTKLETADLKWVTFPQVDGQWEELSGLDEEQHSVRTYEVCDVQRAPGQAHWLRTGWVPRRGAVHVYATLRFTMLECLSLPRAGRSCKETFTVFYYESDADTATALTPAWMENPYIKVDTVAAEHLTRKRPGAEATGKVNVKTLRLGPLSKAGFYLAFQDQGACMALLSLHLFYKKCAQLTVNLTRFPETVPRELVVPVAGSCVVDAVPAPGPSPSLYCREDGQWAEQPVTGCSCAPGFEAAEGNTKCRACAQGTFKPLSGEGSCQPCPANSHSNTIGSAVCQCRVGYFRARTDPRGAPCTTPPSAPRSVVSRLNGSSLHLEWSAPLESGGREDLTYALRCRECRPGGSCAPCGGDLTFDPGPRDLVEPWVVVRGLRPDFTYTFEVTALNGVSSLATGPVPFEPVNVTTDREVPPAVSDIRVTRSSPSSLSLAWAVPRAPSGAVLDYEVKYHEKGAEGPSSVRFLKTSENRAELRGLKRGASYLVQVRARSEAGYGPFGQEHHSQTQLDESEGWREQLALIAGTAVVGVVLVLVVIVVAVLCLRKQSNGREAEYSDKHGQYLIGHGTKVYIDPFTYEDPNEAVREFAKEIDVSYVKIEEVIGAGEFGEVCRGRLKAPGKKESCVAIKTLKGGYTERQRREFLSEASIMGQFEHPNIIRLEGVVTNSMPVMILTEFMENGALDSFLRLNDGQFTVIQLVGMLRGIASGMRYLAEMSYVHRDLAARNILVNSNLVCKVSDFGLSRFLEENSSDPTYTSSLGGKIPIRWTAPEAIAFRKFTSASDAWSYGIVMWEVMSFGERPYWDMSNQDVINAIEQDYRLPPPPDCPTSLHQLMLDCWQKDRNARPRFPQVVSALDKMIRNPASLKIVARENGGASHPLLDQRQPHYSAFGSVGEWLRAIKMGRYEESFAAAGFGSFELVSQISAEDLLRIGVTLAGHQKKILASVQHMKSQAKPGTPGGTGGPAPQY

[15] = target: T4, Ephrin type-B receptor 4 (Homo sapiens); conditions: at 1 µM
[16] = target: Receptor tyrosine-protein kinase erbB-2 (Homo sapiens) (UniProt P04626); conditions: at 0.1 µM
[17] = target: Receptor tyrosine-protein kinase erbB-2 (Homo sapiens) (UniProt P04626); conditions: at 1 µM
[18] = target: Receptor tyrosine-protein kinase erbB-4 (Homo sapiens) (UniProt Q15303); conditions: at 0.1 µM
[19] = target: Receptor tyrosine-protein kinase erbB-4 (Homo sapiens) (UniProt Q15303); conditions: at 1 µM
[20] = target: Tyrosine-protein kinase Fer (Homo sapiens) (UniProt P16591); conditions: at 0.1 µM;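 further: reported figures are averaged percent inhibition of FER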

Receptor tyrosine-protein kinase erbB-2 (Homo sapiens), sequence (P04626 whole entry): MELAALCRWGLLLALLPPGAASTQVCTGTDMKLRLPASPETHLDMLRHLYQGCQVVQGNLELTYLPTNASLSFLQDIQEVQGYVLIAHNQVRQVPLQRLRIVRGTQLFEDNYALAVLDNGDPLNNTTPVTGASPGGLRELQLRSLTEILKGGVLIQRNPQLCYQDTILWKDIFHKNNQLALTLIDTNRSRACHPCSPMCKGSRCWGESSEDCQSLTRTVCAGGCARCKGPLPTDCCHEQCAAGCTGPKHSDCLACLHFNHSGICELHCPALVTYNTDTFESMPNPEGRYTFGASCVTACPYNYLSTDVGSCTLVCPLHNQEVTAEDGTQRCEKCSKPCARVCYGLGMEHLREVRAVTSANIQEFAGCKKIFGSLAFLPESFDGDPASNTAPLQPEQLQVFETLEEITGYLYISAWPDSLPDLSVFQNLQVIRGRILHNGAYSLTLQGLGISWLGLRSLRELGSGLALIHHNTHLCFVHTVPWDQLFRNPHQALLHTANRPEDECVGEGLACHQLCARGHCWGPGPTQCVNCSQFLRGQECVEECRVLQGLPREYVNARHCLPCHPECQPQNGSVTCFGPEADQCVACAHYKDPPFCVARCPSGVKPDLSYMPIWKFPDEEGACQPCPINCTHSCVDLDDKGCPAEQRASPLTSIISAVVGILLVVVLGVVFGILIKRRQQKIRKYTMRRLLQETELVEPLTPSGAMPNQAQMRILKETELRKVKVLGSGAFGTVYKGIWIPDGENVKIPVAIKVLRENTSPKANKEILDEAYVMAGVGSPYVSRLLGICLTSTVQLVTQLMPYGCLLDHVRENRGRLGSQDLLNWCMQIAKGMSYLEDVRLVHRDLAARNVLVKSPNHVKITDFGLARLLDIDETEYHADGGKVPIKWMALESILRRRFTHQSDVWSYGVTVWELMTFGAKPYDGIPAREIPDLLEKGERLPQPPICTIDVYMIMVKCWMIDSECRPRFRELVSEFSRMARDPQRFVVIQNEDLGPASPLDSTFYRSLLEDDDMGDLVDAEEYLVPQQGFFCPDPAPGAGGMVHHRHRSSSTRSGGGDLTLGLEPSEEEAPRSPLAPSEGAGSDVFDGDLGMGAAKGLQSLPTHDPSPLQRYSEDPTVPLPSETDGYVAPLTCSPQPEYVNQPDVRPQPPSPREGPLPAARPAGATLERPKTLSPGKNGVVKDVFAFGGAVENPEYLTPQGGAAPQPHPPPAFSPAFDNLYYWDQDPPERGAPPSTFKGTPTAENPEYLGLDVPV
Ephrin type-A receptor 4 (Homo sapiens), sequence (P54764 whole entry): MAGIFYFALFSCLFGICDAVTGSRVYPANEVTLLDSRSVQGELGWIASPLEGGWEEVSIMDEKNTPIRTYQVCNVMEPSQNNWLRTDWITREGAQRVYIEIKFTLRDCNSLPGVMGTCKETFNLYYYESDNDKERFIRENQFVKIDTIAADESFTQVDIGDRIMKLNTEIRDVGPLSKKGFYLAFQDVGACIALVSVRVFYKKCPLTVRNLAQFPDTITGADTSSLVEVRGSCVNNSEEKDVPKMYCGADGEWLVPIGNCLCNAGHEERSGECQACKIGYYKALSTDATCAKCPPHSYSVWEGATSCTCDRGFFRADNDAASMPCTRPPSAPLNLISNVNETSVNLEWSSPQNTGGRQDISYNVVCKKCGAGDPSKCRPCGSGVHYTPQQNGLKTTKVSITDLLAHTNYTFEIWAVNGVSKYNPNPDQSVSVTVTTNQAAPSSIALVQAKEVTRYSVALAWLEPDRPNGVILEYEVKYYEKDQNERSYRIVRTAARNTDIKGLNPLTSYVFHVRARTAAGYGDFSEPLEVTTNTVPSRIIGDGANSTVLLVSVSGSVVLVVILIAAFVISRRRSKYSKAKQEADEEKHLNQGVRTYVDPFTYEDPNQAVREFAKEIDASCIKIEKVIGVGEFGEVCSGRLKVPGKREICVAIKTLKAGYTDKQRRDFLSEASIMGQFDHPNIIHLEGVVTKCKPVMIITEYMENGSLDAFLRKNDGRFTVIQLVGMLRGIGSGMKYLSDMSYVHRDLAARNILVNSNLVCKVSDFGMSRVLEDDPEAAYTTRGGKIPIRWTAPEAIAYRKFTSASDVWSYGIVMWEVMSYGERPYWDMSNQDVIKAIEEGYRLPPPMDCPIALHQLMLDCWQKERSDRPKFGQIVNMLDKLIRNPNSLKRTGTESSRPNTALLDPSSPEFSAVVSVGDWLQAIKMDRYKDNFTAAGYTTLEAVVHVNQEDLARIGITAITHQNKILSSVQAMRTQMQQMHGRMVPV
Epidermal growth factor receptor (Homo sapiens), P00533 [T790M], sequence (P00533 whole entry T790M): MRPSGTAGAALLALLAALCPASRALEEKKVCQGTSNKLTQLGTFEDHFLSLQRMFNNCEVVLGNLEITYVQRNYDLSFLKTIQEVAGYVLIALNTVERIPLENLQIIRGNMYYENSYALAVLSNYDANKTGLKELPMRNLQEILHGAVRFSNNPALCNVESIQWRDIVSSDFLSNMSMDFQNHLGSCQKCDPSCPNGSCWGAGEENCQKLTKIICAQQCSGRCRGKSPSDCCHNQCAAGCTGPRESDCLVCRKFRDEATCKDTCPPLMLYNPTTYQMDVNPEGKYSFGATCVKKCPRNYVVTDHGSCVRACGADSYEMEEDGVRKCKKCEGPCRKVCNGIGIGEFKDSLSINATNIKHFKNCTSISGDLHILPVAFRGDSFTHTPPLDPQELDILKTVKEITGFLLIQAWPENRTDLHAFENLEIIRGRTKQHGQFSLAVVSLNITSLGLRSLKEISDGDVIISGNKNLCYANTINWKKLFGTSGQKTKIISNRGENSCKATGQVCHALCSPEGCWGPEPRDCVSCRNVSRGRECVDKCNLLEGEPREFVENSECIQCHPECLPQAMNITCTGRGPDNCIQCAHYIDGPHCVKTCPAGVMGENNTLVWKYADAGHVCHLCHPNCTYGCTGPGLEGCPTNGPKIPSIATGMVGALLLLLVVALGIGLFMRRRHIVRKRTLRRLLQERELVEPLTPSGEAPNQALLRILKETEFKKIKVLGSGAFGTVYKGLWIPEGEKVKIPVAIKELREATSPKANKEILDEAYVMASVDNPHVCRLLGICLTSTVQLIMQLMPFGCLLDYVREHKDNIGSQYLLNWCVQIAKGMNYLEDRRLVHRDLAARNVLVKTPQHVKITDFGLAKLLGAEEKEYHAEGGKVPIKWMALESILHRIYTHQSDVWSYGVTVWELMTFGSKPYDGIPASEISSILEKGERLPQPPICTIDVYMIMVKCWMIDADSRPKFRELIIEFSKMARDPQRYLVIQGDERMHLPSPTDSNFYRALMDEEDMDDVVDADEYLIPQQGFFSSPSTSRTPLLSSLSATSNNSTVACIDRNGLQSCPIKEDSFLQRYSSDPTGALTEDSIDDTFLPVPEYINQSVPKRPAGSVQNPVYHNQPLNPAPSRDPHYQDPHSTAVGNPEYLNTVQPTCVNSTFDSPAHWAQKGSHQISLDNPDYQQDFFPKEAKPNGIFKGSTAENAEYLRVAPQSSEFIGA
Ephrin type-A receptor 2 (Homo sapiens), sequence (P29317 whole entry): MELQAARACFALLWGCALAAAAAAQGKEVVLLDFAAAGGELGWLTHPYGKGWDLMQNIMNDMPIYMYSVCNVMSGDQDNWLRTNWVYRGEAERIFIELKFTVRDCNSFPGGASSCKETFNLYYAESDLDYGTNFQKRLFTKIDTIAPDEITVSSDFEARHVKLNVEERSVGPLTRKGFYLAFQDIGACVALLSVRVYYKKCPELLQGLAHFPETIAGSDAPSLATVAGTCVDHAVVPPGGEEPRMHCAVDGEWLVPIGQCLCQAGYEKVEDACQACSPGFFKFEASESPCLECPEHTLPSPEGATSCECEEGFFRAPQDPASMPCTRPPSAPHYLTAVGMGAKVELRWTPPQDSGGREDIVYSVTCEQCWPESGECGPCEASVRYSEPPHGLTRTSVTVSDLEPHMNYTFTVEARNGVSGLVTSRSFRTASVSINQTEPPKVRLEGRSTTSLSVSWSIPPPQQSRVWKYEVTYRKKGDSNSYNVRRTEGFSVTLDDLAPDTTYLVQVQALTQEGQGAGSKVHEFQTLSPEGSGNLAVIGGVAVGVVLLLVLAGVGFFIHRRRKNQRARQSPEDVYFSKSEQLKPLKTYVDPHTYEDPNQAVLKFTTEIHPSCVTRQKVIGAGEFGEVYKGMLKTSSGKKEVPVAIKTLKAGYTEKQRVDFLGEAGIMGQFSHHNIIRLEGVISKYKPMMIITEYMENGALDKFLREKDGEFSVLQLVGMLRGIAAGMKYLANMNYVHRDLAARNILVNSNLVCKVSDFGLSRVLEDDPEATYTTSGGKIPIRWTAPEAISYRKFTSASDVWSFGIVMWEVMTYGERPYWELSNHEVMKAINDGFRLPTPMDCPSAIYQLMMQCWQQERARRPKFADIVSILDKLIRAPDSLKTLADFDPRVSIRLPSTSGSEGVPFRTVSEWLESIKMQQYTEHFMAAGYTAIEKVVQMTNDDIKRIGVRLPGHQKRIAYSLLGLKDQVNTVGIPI

| SMILES | inhibition [1] [%] | inhibition [2] [%] | inhibition [3] [%] | inhibition [4] [%] | inhibition [5] [%] | inhibition [6] [%] | inhibition [7] [%] | inhibition [8] [%] | inhibition [9] [%] | inhibition [10] [%] | inhibition [11] [%] | inhibition [12] [%] | inhibition [13] [%] | inhibition [14] [%] | inhibition [15] [%] | inhibition [16] [%] | inhibition [17] [%] | inhibition [18] [%] | inhibition [19] [%] | inhibition [20] [%] |
| --- | --- | --- | --- | --- | --- | --- | --- | --- | --- | --- | --- | --- | --- | --- | --- | --- | --- | --- | --- | --- |
| NC(=O)c1ccc(-c2nc(-c3ccccn3)c(-c3ccc4c(c3)OCO4)[nH]2)cc1 | 1.62 | 3.52 | -0.97 | -0.18 | -0.13 | 3.83 | 1.89 | 7.63 | 7.96 | 6.11 | 6.48 | 4.63 | 1.89 | 3.74 | 1.95 | 2.99 | 0.42 | 7.53 | 11.4 | 1.79 |
| Cc1cccc(-c2n[nH]cc2-c2ccc3ncccc3n2)n1 | -0.3 | -1.54 | -0.13 | -2.12 | -2.51 | 0.6 | 3.6 | 3.45 | 4.46 | 1.55 | 5.67 | 2.71 | 1.95 | -0.2 | 2.61 | 1.42 | -0.81 | 2.27 | 4 | 0.04 |
| O=C1NC(=O)C(N2CCc3ccccc32)=C1c1ccc(Cl)cc1 | -0.47 | 1.35 | 2.67 | 1.33 | 1.75 | 3.76 | 3.61 | 8.28 | 3.43 | 5.72 | 12.6 | 7.43 | 6.04 | 3.92 | 1.54 | 0.97 | -4.09 | 8.85 | 24 | 2.88 |
| Cc1nn(C)c2cc(N(C)c3ccnc(Nc4cccc(S(N)(=O)=O)c4)n3)ccc12 | 7.49 | 1.34 | 12.7 | 1.28 | 18.6 | 6.82 | 16.5 | 12.2 | 43.7 | 7.61 | 37.8 | 5.14 | 4.43 | 7.86 | 39.6 | 3.03 | 10.1 | 11 | 29.3 | 4.27 |
| COc1cc2ncn(-c3cc(O[C@H](C)c4ccccc4Cl)c(C(N)=O)s3)c2cc1OC | 6.04 | 3.14 | 6.52 | 5.44 | 6.5 | 3.58 | 14.3 | 18.9 | 26.8 | 16.6 | 21.9 | 3.78 | 5.92 | 4.27 | 7.03 | 2.23 | 7.82 | 7.95 | 14 | 4.62 |
| CCn1c(-c2nonc2N)nc2cncc(C(=O)N3CC[C@H](N)C3)c21 | 3.15 | 1.56 | 1.95 | -0.29 | -0.49 | 4.99 | 5.74 | 9.5 | 10 | 5.01 | 6.1 | 6.62 | 4.88 | 6.15 | 2.54 | 4.24 | 7.27 | 13.3 | 17.8 | 1.22 |
